Screens as filed in PubChem.
Most compounds without a hit are left out; they make up all but 9% or so of the library.
HPGD block: HPGD (human) dehydrogenase inhibition | AID 894 | Potency, µM, inactives show top-dose activity change, negative = inhibition, hits mostly inhibitors | purified HPGD, NADH fluorescence kinetic, PGE2 substrate | actives 4.3% (n = 150,000) | P15428; note: potency is the fitted concentration of half-maximal effect
Target sequence (P15428 whole entry, looked up): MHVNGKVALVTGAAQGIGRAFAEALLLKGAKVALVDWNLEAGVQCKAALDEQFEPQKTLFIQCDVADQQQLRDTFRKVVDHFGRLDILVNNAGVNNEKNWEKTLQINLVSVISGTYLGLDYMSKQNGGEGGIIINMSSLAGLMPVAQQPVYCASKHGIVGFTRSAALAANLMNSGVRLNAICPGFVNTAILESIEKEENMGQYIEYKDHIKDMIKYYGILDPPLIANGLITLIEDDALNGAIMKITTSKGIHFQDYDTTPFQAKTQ
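NADH formation kinetics: reaction with 30 uM PGE2 and 1 mM NAD+ (final), 20 nM enzyme, Tris-HCl pH 8 with Tween 20, after 15 min compound preincubation at room temperature. Fluorescence change, last versus first of five reads.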
ALDH1A1 block: ALDH1A1 (human) enzyme inhibition; P00352; Purified ALDH1A1, NADH fluorescence, propionaldehyde substrate; Potency, µM (highest dose often 75.3 µM), without a hit: at the top dose activity, negative = inhibition, most hits filed as inhibitors; actives 7.3% (n = 220,000);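 note: potency is the fitted concentration of half-maximal effect; plate controls were no enzyme wells and a reference inhibitor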
IMPase inh: IMPase inhibition in cells. P97697. CHO-M1 cells, IP1 accumulation, HTRF TR-FRET ratio. inhibition (IP1 accumulation), % at 46.1 µM. 120,000 tested, under 10 active. AID 901; active = well fitted curve in the direction sought with a large enough effect in the signal ratio, not every such curve was filed as active; inconclusive = small, poorly fitted or top-dose-only effect, or a change in a side signal; inactive = no such curve, though single readings can be large or run the other way; the % refers to the signal ratio;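 note: cells stimulated with carbachol in lithium chloride buffer; plate controls were DMSO basal wells for no effect and reference inhibitor wells for full effect; higher means more IMPase inhibition seen as more IP1 and lower FRET ratio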
Target sequence (P97697 whole entry, looked up): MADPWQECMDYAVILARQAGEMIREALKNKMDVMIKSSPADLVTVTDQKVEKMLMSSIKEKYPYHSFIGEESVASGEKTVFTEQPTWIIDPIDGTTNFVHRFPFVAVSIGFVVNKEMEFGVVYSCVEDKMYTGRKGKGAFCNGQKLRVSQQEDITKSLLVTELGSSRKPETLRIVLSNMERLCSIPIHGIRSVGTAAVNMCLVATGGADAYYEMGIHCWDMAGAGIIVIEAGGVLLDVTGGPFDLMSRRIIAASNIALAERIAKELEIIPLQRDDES
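Elevated IP1 in lysates lowers TR-FRET signal (665/620 ratio and 620 channel reported). Cells were CHO-M1, given carbachol (50 uM as added) plus 50mM LiCl, pH 7.4, 30 min, 37C; compounds titrated up to 46 uM; AC50 by Hill equation.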
* marks the source's active call; other numbers are inactive results; u = inconclusive; x = no result shown; ! = not confirmed by another sample; [ ] = dose if it differs, or a comment. Unless noted, calls come from the whole dose curve; as a rule, active = well fitted inhibition curve with a large enough effect (not every such curve was filed as active); inconclusive = small, poorly fitted or top-dose-only effect, or another doubt; inactive = no such curve, though single readings can be large or run the other way. Unless noted, % is set by controls: 0 for no effect and ±100 for the full control effect.

SMILES	HPGD block	ALDH1A1 block	IMPase inh
OC1(c2ccc(F)cc2)CN(c2ccccc2)C2=[N+]1CCS2 (stereo not drawn)	-8%	-2%	14
O=C(Cn1cnc2ccccc21)OCC(=O)N1CCc2ccccc2C1	-14%	28µM*	17
CCOC(=O)C1(Cc2ccc(OC)cc2)CCN(C(=O)CN2CCN(CC)CC2)CC1	x	25µM*	x
CN1CCN(C(=O)/C=C/c2ccc3c(c2)OCO3)CC1	u	0%	x
Oc1sc(C=Nc2ccc(F)cc2)c2ccccc12	-7%	u	2[1.84 µM]
O=S(=O)(c1ccc(F)cc1)N(CC(O)Cn1c2ccccc2c2ccccc21)c1ccccc1 (stereo not drawn)	x	x	11
CC(=O)N[C@H]1C(O[C@@H]2O[C@H](C[C@@H](O)[C@H]3O[C@@H](N4CCC(=O)NC4=O)[C@H](O)[C@@H]3O)[C@H](O)[C@H](O)[C@H]2NC(=O)/C=C/CCCCCCCCCCC(C)C)OC(CO)[C@@H](O)[C@@H]1O (stereo partly drawn)	-3%	-4%	x
CCOC(=O)C1=C(C)C(c2ccc(OC)cc2)NC(=O)N1 (stereo not drawn)	x	3%	x
Cc1ccc(S(=O)(=O)NC(=O)NCCc2ccccc2)cc1	x	4%	x
COC(=O)C1=C(C)NC(=O)NC1c1ccc(OC(=O)c2ccco2)cc1 (stereo not drawn)	x	-1%	x
Cc1sc(NC(=O)C2CCCCC2C(=O)O)c(C(N)=O)c1C (stereo not drawn)	-5%	1%	-1
N#Cc1cccc(NC(=O)N2CCCC3(CCN(C(=O)c4ccco4)CC3)C2)c1	-23%	22µM*	x
CN1/C(=C/C(=O)C2CCC2)Sc2ccccc21	-29%	3.5µM*	2
O=C(CO/N=C/c1ccccc1OC(F)F)N1CCc2ccccc21	-10%	16µM*	x
COc1ccc(COc2ccccc2C(=O)NCc2ccccc2)cc1F	16µM*	u	x
C=CCn1c(O)c(N=NC(=S)Nc2ccccc2F)c2ccccc21	x	28µM*	x
CC1(C)C2CC=C(/C=N/NC(=O)c3ccc(O)cc3)C1C2 (stereo not drawn)	x	-12%	9
CCCCOc1cccc(C2C(C(=O)c3cccs3)=C(O)C(=O)N2Cc2cccnc2)c1 (stereo not drawn)	-11%	11%	x
Cc1cc(/C=N/n2cnnc2)c(C)n1-c1cc(Cl)ccc1Cl	-24%	22µM*	8
COc1ccc(Cl)cc1NC(=O)CNc1ccccc1CN(C)C1CCCCC1	x	8.9µM*	x
O=c1nc2c(O)cccn2c2c1c(=O)[nH]c1ccccc12	u	20µM*	-10
CCCNC(=O)c1c(NC(=O)c2ccc(C)cc2)sc2c1CCCCC2	x	x	-2
COc1nc(C#N)nc(N(C)C)n1	-4%	3%	7
CC(C)(C)OC(=O)N1CCC[C@H]1c1nnc(SC/C=C/c2ccccc2)o1	x	22µM*	13
Cc1ccccc1N=C/C=C1/C=C(c2ccccc2)OC(C)(C)O1	-19%	2.2µM*	x
SMILES	HPGD block	ALDH1A1 block	IMPase inh
NNC(=O)Cn1c(SCc2ccccc2)nc2ccccc21	1%	-2%	1
O=[N+]([O-])c1ccc2c(c1)S(=O)c1ccccc1-2 (stereo not drawn)	-7%	7%[13.5 µM]	x
CSC1=NCCN1C(=O)c1ccc2c(c1)OCO2	x	11µM*	1
Cc1ccc(S(=O)(=O)N[C@@H]2COC(=O)C/C=C\[C@H](C)COC(=O)N[C@@H](C)C(=O)C/C=C\[C@H]2C)cc1	x	-15%[13.5 µM]	x
C[C@H](O)[C@H](O)[C@@H]1CNc2nc(N)[nH]c(=O)c2N1	x	x	0
CC(=O)c1sc(NC(=O)C(C)(C)C)nc1C	2%	6%	u
O=C(Nc1ccc(Cc2ccncc2)cc1)c1ccc(S(=O)(=O)N2CCCC2)cc1	x	14µM*	x
CCO	-5%	u	x
Cc1cc2c(cc1C)NC(CC(=O)Nc1ccccc1SC(F)(F)F)C(=O)N2 (stereo not drawn)	x	x	0
Cc1ccc(-n2c(C)cc(/C=N/NC(N)=S)c2C)cc1	-6%	u	x
COc1ccc(C(=O)c2ccc(N(C)C)cc2)c(OC)c1	-11%	-16%	8
C[C@@H](CCCCC(=O)Nc1ccc(C(F)(F)F)cc1)NCCc1cnc[nH]1	4%	2%	3
O=[N+]([O-])c1ccc(NC2CCN(Cc3ccccc3)CC2)c([N+](=O)[O-])c1	x	-3%	x
COc1ccccc1CNc1ncnc2c1nnn2Cc1ccccc1	-13%	u	2
COC(=O)c1cc(CSc2nc3ccccc3[nH]2)oc1C	-6%	-6%	3
O=C(Oc1ccccc1)c1ccc(NC(=O)c2ccco2)cc1	13µM*	18µM*	x
CSc1ccc(S(=O)(=O)N2CCN(Cc3ccc4c(c3)OCO4)CC2)cc1	-3%	14µM*	1
CC(=O)Nc1ccc(NS(C)(=O)=O)cc1	-5%	10%	1
Cc1ccc(S(=O)(=O)N(C)C)cc1NC(=O)c1cc(C(C)(C)C)nn1Cc1ccccc1	x	4.5µM*	x
N#CCCn1c(=O)c(-c2ccc(Cl)cc2)nc2cnc(Oc3cccc(Cl)c3)nc21	-7%	u	x
CCOC(=O)C1(C)NC(c2cccs2)C2C(=O)N(c3ccc(OC)cc3)C(=O)C21 (stereo not drawn)	x	2%	x
O=S(=O)(c1ccc2c(c1)OCCO2)N(Cc1ccc(F)cc1)Cc1nnc(-c2cccs2)o1	4.5µM*	4µM*	17
C/C(CC(C)(C)c1ccccc1)=N\NS(=O)(=O)c1ccccc1	x	13µM*	x
Nc1nc(SCc2ccc([N+](=O)[O-])cc2)c2ncn([C@@H]3O[C@H](CO)[C@@H](O)[C@H]3O)c2n1	x	-5%	x
Cc1ccc(CC2CC(=O)N(c3ccncc3)C2=O)cc1 (stereo not drawn)	-12%	-14%	-11
SMILES	HPGD block	ALDH1A1 block	IMPase inh
CCC(=O)N1CCCc2cc(S(=O)(=O)N3CCN(c4ccccc4F)CC3)ccc21	-12%	14µM*	11
CC(C)(C)NCc1cc2ccccc2[nH]c1=O	u	20µM*	-7
O=C(C[n+]1cnn(CC(=O)c2ccc(Cl)cc2Cl)c1)c1ccc([N+](=O)[O-])cc1	0%	20µM*	6
COc1ccc(OC)c(NC(=O)C2CCN(C(=O)c3cccs3)CC2)c1	x	2%	x
O=C(CN1CCCCCC1)Nc1cccc([N+](=O)[O-])c1	x	11%	x
CSc1nnc(C)c(=O)n1COC(=O)c1cc(Cl)ccc1[N+](=O)[O-]	x	-12%	x
